Experiment [1] can be described thus: qHTS for Inhibitors of the vitamin D receptor (VDR): Hit Validation using a Texas Red Assay (AID 602201). Also: % is scaled to controls: 0 for no effect and ±100 for the full control effect. The method, boiled down:
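After a 2-hour room-temperature incubation, polarization of Texas-Red emission was read (Ex 595 nm/Em 615 nm). Final mix contained 7 nM Texas Red, 1.5 uM VDR-LBD and LG19078.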

In experiment [2] the target is Rap guanine nucleotide exchange factor 4 (Homo sapiens) (UniProt Q8WZA2). The experiment can be described thus: Confirmatory qHTS for agonist of cAMP-regulated guanine nucleotide exchange factor 4 (EPAC2) (AID 1645884).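 Also: nucleotide exchange releases bodipy-GDP from Rap1 and this lowers its fluorescence; nearly all actives have a fitted effect of over 65% in size.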 Also: potency is read from the fitted curve at half-maximal effect. As to activation: % is scaled to controls: 0 for no effect and ±100 for the full control effect. On the technique in general: In qHTS, concentration-response curves come from the screen itself.
Rap guanine nucleotide exchange factor 4 (Homo sapiens), sequence (Q8WZA2 whole entry, looked up): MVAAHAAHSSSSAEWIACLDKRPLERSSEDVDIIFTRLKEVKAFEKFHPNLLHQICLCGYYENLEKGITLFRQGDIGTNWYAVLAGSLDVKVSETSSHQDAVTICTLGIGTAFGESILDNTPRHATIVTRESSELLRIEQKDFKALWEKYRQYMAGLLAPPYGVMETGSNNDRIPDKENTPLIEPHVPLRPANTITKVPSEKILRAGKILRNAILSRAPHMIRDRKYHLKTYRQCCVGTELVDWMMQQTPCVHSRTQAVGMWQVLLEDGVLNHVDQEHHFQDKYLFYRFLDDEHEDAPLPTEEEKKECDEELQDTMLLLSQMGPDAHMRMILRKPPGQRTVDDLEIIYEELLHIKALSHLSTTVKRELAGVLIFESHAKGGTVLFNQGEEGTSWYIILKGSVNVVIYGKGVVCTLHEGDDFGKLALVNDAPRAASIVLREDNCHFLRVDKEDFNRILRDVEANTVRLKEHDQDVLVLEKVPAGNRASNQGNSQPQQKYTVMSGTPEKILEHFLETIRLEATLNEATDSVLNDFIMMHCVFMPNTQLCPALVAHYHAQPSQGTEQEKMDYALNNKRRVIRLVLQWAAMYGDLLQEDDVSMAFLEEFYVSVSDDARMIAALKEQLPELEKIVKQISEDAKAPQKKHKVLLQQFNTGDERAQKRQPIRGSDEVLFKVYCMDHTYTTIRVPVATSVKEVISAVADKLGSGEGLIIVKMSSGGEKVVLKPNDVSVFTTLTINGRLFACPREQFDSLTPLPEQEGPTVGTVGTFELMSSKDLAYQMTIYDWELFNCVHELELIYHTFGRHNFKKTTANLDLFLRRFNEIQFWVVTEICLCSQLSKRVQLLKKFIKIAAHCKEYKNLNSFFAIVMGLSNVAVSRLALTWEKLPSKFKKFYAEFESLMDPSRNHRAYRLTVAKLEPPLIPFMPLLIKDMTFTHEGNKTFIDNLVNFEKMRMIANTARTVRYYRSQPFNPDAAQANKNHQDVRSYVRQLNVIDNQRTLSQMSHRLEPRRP
Experiment [3] deals with Rap guanine nucleotide exchange factor 3 (Homo sapiens) (UniProt O95398). In words: Confirmatory qHTS for antagonist of cAMP-regulated guanine nucleotide exchange factor 3 (EPAC1) (AID 1645880). Also: nearly all actives have a fitted effect of over 55% in size. Also: potency is read from the fitted curve at half-maximal effect.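 As to activity, negative = inhibition: plate controls were DMSO only for no effect and full effect of the ATA control for full effect.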 To be noted: EPAC1 Rap1B-BODIPY-GDP exchange, fluorescence; activity, negative = inhibition: at 115 µM (top of the series). The method, boiled down: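 Nucleotide exchange uses 100 nM EPAC1, 250 nM RAP1B-BODIPY-GDP and 50 uM GDP, with compounds in a concentration-titration series. After 5 min at room temperature, fluorescence (480 nm ex/540 nm em) is read every 5 min for 30 min. Data are normalized to control ATA and DMSO.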
Rap guanine nucleotide exchange factor 3 (Homo sapiens), sequence (O95398 whole entry, looked up): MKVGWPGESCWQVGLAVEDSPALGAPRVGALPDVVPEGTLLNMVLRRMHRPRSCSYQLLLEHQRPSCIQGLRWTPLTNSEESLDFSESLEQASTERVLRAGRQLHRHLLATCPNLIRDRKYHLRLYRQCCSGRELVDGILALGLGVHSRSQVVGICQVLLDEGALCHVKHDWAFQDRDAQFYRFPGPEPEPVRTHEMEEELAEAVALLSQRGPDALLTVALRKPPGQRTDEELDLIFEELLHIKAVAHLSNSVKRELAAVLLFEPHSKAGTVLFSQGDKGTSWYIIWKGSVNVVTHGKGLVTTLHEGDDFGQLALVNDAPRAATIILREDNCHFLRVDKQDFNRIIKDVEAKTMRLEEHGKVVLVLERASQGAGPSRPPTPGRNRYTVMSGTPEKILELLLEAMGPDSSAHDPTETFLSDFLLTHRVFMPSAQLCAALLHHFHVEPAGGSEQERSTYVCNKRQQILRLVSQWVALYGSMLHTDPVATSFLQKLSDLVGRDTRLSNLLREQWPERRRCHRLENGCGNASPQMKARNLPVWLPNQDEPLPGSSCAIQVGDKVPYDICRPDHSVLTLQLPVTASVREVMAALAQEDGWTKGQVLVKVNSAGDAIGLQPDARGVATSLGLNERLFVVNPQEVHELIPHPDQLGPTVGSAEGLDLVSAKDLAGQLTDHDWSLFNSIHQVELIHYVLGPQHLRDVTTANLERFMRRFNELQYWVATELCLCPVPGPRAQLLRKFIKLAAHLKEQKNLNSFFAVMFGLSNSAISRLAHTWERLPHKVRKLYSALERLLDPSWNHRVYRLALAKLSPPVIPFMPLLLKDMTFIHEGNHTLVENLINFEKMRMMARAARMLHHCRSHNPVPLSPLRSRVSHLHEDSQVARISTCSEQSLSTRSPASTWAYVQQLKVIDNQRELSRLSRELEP

Experiment [4] has as its target Rap guanine nucleotide exchange factor 4 (Homo sapiens) (UniProt Q8WZA2). In words: Confirmatory qHTS for antagonist of cAMP-regulated guanine nucleotide exchange factor 4 (EPAC2) (AID 1645885). Also: nearly all actives have a fitted effect of over 25% in size. Also: potency is read from the fitted curve at half-maximal effect. As to activity change, negative = inhibition: % is scaled to controls: 0 for no effect and ±100 for the full control effect.
Experiment [5] deals with Rap guanine nucleotide exchange factor 3 (Homo sapiens) (UniProt O95398). In words: Counterscreen qHTS for antagonist of cAMP-regulated guanine nucleotide exchange factor 3 (EPAC1) (AID 1645888).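 Also: fluorescence loss as bound BODIPY-GDP is released from Rap1B; % of control where 0% means no effect.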 The gist of the method: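 Rap1B-BODIPY-GDP 250 nM + GDP 50 uM; cpds 7-pt, final 9.74 nM–152 uM (activator mode) or from 7.32 nM upwards (inhibitor mode); RT; FI 480/540 nm at 5 and 30 min, then ± cAMP, reread.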
(In general: A counterscreen serves to expose hits that act by an unwanted route or on another target.)

Records with an inconclusive call do not appear. Unmarked numbers belong to inactive results. The source made the active and inactive calls. Calls follow the shape of the dose curve; as a rule, active = well fitted curve in the direction sought with a large enough effect; inconclusive = small, poorly fitted or top-dose-only effect, or another doubt; inactive = no such curve, though single readings can be large; an effect the other way counts as inactive or inconclusive.

With `O=C(O)c1cc(Nc2cc(Cl)c3nonc3c2[N+](=O)[O-])ccc1O`, the Potency entry in experiment [1] is “inactive”.

As to `Cn1c(=O)c(C#N)c(-c2ccc(F)cc2)c2cc(C(=O)c3cc(Cl)cc(Cl)c3O)cnc21`, the Potency entry in experiment [2] is “inactive”.

`O=C(CSc1nc2ccccc2o1)NCc1ccc2c(c1)OCO2`: the Potency result in experiment [2] is “inactive”.

As for `COc1cc2c(c(OC)c1OC)C(c1ccc(C)cc1)CC(=O)O2` (stereo unspecified), the Potency result in experiment [3] and in experiment [4] was “inactive” each time. For the same compound, the activation in experiment [2] was 3.46% [at 17.1 µM, percent relative to cAMP agonist control]. Besides, in experiment [5], the activity change, negative = inhibition was 6.91% [at 30.8 µM].

With `O=C(NN=Cc1c(O)ccc2ccccc12)c1ccncc1`, the Potency result in experiment [3] and in experiment [4] was “inactive” throughout. Further, the activation in experiment [2] is 6.24% [at 17.1 µM, percent relative to cAMP agonist control]. The activity change, negative = inhibition in experiment [5] was 4.58% [at 30.8 µM].

For `COc1ccc(OC)c(/C=C2\SC(=S)N(Cc3cccnc3)C2=O)c1`, the Potency result in experiment [3] and in experiment [4] was “inactive” each time. Besides, the activation in experiment [2] was 3.3% [at 17.1 µM, percent relative to cAMP agonist control]. Also, in experiment [5], the activity change, negative = inhibition was -3.11% [at 30.8 µM].

On to `COC(=O)c1cc2sc(Cl)cc2n1Cc1cc(C)ccc1C`, for which the Potency entry in experiment [3], in experiment [2], in experiment [4] and in experiment [5] was “inactive” each time.

For the compound `Cc1ccc2nc(/C(C#N)=C\c3ccc(N4CCOCC4)o3)[nH]c2c1`, the Potency result in experiment [3] and in experiment [4] was “inactive” throughout. Further, the activation in experiment [2] is 11.1% [at 17.1 µM, percent relative to cAMP agonist control]. Besides, in experiment [5], the activity change, negative = inhibition is 15.8% [at 30.8 µM].

As for `CCOc1ccccc1Oc1nc(C)nc2c1oc1ccccc12`, the Potency result in experiment [3], in experiment [2], in experiment [4] and in experiment [5] was “inactive” throughout.

As for `COc1ccc(C(=O)/C=C/c2ccc(N(C)C)cc2)c(OC)c1`, the Potency entry in experiment [3], in experiment [2], in experiment [4] and in experiment [5] was “inactive” each time.

As to `O=C1c2cccc3c(N4CCCCC4)ccc(c23)C(=O)N1c1ccccc1O`, the Potency result in experiment [3] and in experiment [4] was “inactive” throughout. Moreover, in experiment [2], the activation is 13.2% [at 17.1 µM, percent relative to cAMP agonist control]. Moreover, the activity change, negative = inhibition in experiment [5] is -4.8% [at 30.8 µM].

`O=S(=O)(NCC(c1ccco1)N1CCc2ccccc21)c1ccccc1` (stereo unspecified): the Potency result in experiment [3] and in experiment [4] was “inactive” throughout. Besides, the activation in experiment [2] is 5.38% [at 17.1 µM, percent relative to cAMP agonist control]. In addition, in experiment [5], the activity change, negative = inhibition was -0.643% [at 30.8 µM].

For `COc1ccc(-c2ncccc2OC(=O)C23CC4CC(CC(C4)C2)C3)cc1OC`, the Potency result in experiment [3] and in experiment [4] was “inactive” in each case. The activation in experiment [2] was 1.83% [at 17.1 µM, percent relative to cAMP agonist control]. The activity change, negative = inhibition in experiment [5] was -6.96% [at 30.8 µM].

On to `CCc1ccc(NC(=O)/C(C#N)=C/c2cc3ccc(C)cc3nc2N2CCOCC2)cc1`, for which the Potency result in experiment [3] and in experiment [4] was “inactive” in each case. For the same compound, the activation in experiment [2] is 0% [at 17.1 µM, percent relative to cAMP agonist control]. In addition, the activity change, negative = inhibition in experiment [5] is -18.1% [at 30.8 µM].

For `O=C1CCC2CN3CCc4c([nH]c5ccccc45)C3CC2C1` (stereo unspecified), the Potency entry in experiment [3] and in experiment [4] was “inactive” each time. For the same compound, the activation in experiment [2] is -5.59% [at 17.1 µM, percent relative to cAMP agonist control]. In experiment [5], the activity change, negative = inhibition is 2.15% [at 30.8 µM].

Take `CC(NC(=O)/C(C#N)=C/c1ccc(N2CCOCC2)cc1)c1ccccc1` (stereo unspecified): the Potency result in experiment [3], in experiment [4] and in experiment [5] was “inactive” each time. In addition, the Potency in experiment [2] was 112 µM (active).

With `CCN1CCN(Cc2c(O)ccc3c2O/C(=C\C=C\c2ccccc2OC)C3=O)CC1`, the Potency result in experiment [3] and in experiment [4] was “inactive” throughout. Also, the activation in experiment [2] was 5.66% [at 17.1 µM, percent relative to cAMP agonist control].

For the compound `Cc1cccc(NCc2cccc3ccccc23)n1`, the Potency result in experiment [3] and in experiment [4] was “inactive” throughout. Moreover, the activation in experiment [2] is 4.47% [at 17.1 µM, percent relative to cAMP agonist control]. In experiment [5], the activity change, negative = inhibition is -11.4% [at 30.8 µM].

As for `COc1ccc(OC)c(/C=C/c2nc3ccccc3nc2C)c1`, the Potency entry in experiment [3] and in experiment [4] was “inactive” throughout. For the same compound, the Potency in experiment [2] was 79.3 µM (active).

In the case of `COc1ccc(Cl)cc1NC(=O)CN(C)C(C)C(=O)NC(=O)NC1CCCCC1` (stereo unspecified), the Potency result in experiment [3], in experiment [2], in experiment [4] and in experiment [5] was “inactive” each time.

For `CCc1cccc(CC)c1N1C(=O)C2=C(SCCCS2)C1=O`, the Potency entry in experiment [3], in experiment [4] and in experiment [5] was “inactive” in each case. In experiment [2], the Potency was 112 µM (active).

As to `CCOc1ccc2c(ccc(/C=C/c3cc(C)c4cccnc4c3O)[n+]2C)c1`, the Potency in experiment [3] is 60.1 µM (active); in experiment [2], 70.8 µM (active); in experiment [4] it was 42.6 µM (active).

As for `O=C(NCc1ccco1)c1ccc(Cn2c(=S)[nH]c3ccccc3c2=O)cc1`, the Potency entry in experiment [3], in experiment [2] and in experiment [5] was “inactive” each time. Besides, the Potency in experiment [4] was 0.953 µM (active).

Consider `COc1ccc(NC(=O)c2c(-c3ccccc3)c(-c3ccccc3)nn(C)c2=O)c(OC)c1`, for which the Potency result in experiment [3], in experiment [2], in experiment [4] and in experiment [5] was “inactive” throughout.

For `CCOC(=O)C1CCCN(c2c(C(=O)c3ccccc3)cnc3ccc(OC)cc23)C1` (stereo unspecified), the Potency result in experiment [3] and in experiment [4] was “inactive” each time. Besides, in experiment [2], the activation is 6.11% [at 17.1 µM, percent relative to cAMP agonist control]. Moreover, in experiment [5], the activity change, negative = inhibition was 19.5% [at 30.8 µM].

For `CCOC(=O)C1=C(C)N=c2s/c(=C\c3cccn3C)c(=O)n2C1c1cccc(OC)c1OC` (stereo unspecified), the Potency result in experiment [3] and in experiment [4] was “inactive” throughout. Besides, the activation in experiment [2] is 19.2% [at 17.1 µM, percent relative to cAMP agonist control]. The activity change, negative = inhibition in experiment [5] is -4.43% [at 30.8 µM].

With `Cc1cccc(C(C)C)c1-n1nnnc1-c1ccccc1`, the Potency entry in experiment [3] was “inactive”. Besides, the activation in experiment [2] is 6.22% [at 17.1 µM, percent relative to cAMP agonist control]. In experiment [4], the Potency is 3.01 µM (active). Moreover, the activity change, negative = inhibition in experiment [5] is -11.8% [at 30.8 µM].

Source of the values: PubChem BioAssay (NCATS).
